The source made the active and inactive calls. The calls were made as follows: active = hit-call score of the fitted dose curve at least 0.9, where 1 is the maximum; inactive = score below 0.9.
read-out: Monokine induced gamma interferon (MIG), CXCL9 (gene 4283); test: BSK_SAg_MIG: BioMAP Diversity Plus: SAg Assay for Monokine induced gamma interferon (MIG) Biomarker Activity (AID 2283092); conditions: primary human HUVEC with PBMC; actives raise or lower the signal
Summary of the method: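 Endothelial cells and PBMC were co-cultured, exposed to test chemicals, and sampled 24 h later. MIG was measured by ELISA, and responses were fitted in both directions relative to DMSO.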

Structure (SMILES)	outcome	AC50
O=C(O)Cc1cc(I)c(Oc2ccc(O)c(I)c2)c(I)c1	inactive	–
Cc1cccc2ccccc12	inactive	–
O=c1c(-c2ccc(O)cc2)coc2cc(O)cc(O)c12	–	29.7 µM (active)
CC/C(=C(/CC)c1ccc(O)cc1)c1ccc(O)cc1	–	31.9 µM (active)
Cc1cc(F)ccc1-c1cc(N2CC[C@@H](O)[C@H]2CO)ncc1N(C)C(=O)C(C)(C)c1cc(C(F)(F)F)cc(C(F)(F)F)c1	–	13.1 µM (active)
O=C1O[C@H]([C@@H](O)CO)C(O)=C1O	inactive	–
CO[C@H]1/C=C/O[C@@]2(C)Oc3c(C)c(O)c4c(O)c(c(/C=N/N5CCN(C)CC5)c(O)c4c3C2=O)NC(=O)/C(C)=C\C=C\[C@H](C)[C@H](O)[C@@H](C)[C@@H](O)[C@@H](C)[C@H](OC(C)=O)[C@@H]1C	inactive	–
C[C@]12CC[C@@H]3c4ccc(O)cc4CC[C@H]3[C@@H]1CCC2=O	inactive	–
Oc1ccc2ccccc2c1	inactive	–
c1ccc(C[n+]2cccc3ccccc32)cc1	inactive	–
CCCCCCCCCCCO	inactive	–
O=C(Nc1ccc(Cl)cc1)Nc1ccc(Cl)c(Cl)c1	–	2.11 µM (active)
CCCCCCCCOC(=O)c1cc(O)c(O)c(O)c1	–	30.4 µM (active)
CN1C(=O)N(c2ccccc2Br)Cc2cnc(Nc3ccc4c(c3)OCC(CO)O4)nc21 (stereo not given)	–	2.89 µM (active)
Cc1oc2c(NC(=O)c3c(Cl)cccc3Cl)cccc2c1C(C)(C)O	inactive	–
O=C=NCCCCCCN=C=O	inactive	–
c1ccc2ccccc2c1	inactive	–
O=CCCCC=O	inactive	–
COc1cc(C(=O)NC2CCN(C)CC2)ccc1Nc1ncc2c(n1)N(C1CCCC1)CC(F)(F)C(=O)N2C	–	14.4 µM (active)

Structure (SMILES)	outcome	AC50
O=C1c2ccccc2C(=O)N1CCc1noc(-c2ccc(CN3CCCCCC3)s2)n1	inactive	–
CCCC(=O)OCCC(C)C	inactive	–
Clc1cc(Cl)c2c(c1)N=C1CCCCCN1C2	inactive	–
CC(C)(c1cc(Br)c(O)c(Br)c1)c1cc(Br)c(O)c(Br)c1	–	36.1 µM (active)
CCCOC(=O)c1cc(O)c(O)c(O)c1	inactive	–
O=C(OCCCCCCOC(=O)c1ccccc1)c1ccccc1	inactive	–
CC(C)(C)c1cc(/C=C2\SC(N)=NC2=O)cc(C(C)(C)C)c1O	–	27.6 µM (active)
CCO[Si](CCCNC(N)=O)(OCC)OCC	inactive	–
O=C(O)Cn1c(=O)n(Cc2ccc(Br)cc2F)c(=O)c2ccc(Cl)cc21	inactive	–
COc1ccc2cc(S(=O)(=O)N[C@H](CC(=O)N[C@H](Cc3ccc(CN4[C@H](C)CCC[C@@H]4C)cc3)C(=O)N(C)C(C)C)c3ccc4c(c3)OCO4)ccc2c1	–	35.2 µM (active)
CC(C)(C)c1csc(-c2cc3cc(OCc4ccccc4CC(=O)O)ccc3o2)n1	–	38.5 µM (active)
Cc1ccc(C(C)C)cc1	inactive	–
O=C(O)c1ccccc1C(=O)OCc1ccccc1	inactive	–
CCCCCCCC[Si](OCC)(OCC)OCC	inactive	–
CCN(Cc1cccnc1)C(=O)c1cccc(Cl)c1[C@]1(C)C(=O)N(Cc2ccc(OC)cc2OC)c2ccc(Cl)cc21	inactive	–
O=C(O)c1ccccc1-n1cc(C(=O)O)c(=O)c2cc(Nc3c(F)cc(F)cc3Cl)c(Cl)cc21	inactive	–
Cc1cc2c(cc1C(F)(F)F)N(C(=O)Nc1ccc(Oc3cccnc3C)nc1)CC2	inactive	–
CCCCOC(=O)CC(CC(=O)OCCCC)(OC(C)=O)C(=O)OCCCC	inactive	–

read-out: not listed separately; test: BSK_SAg_PBMCCytotoxicity: PBMC Cytotoxicity Assessment in the BioMAP Diversity Plus: SAg Assay (AID 2283093); conditions: primary human HUVEC with PBMC;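 also: fitted both ways against DMSO so a hit may be loss or gain of signal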;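 as to AC50: PBMC superantigen activated with SEB plus TSST-1 one hour after compound addition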
Summary of the method: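 PBMC viability by Alamar Blue reduction, fluorescence read at 546/580 nm after 6 h dye exposure. Cells were dosed 1 h before SEB plus TSST-1 activation (20 ng/mL final each), then held 90 h; endothelial/PBMC human co-culture.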

Structure (SMILES)	outcome	AC50
O=C(O)Cc1cc(I)c(Oc2ccc(O)c(I)c2)c(I)c1	inactive	–
Cc1cccc2ccccc12	inactive	–
O=c1c(-c2ccc(O)cc2)coc2cc(O)cc(O)c12	–	20 µM (active)
CC/C(=C(/CC)c1ccc(O)cc1)c1ccc(O)cc1	–	29.1 µM (active)
Cc1cc(F)ccc1-c1cc(N2CC[C@@H](O)[C@H]2CO)ncc1N(C)C(=O)C(C)(C)c1cc(C(F)(F)F)cc(C(F)(F)F)c1	–	7.85 µM (active)
O=C1O[C@H]([C@@H](O)CO)C(O)=C1O	inactive	–
CO[C@H]1/C=C/O[C@@]2(C)Oc3c(C)c(O)c4c(O)c(c(/C=N/N5CCN(C)CC5)c(O)c4c3C2=O)NC(=O)/C(C)=C\C=C\[C@H](C)[C@H](O)[C@@H](C)[C@@H](O)[C@@H](C)[C@H](OC(C)=O)[C@@H]1C	–	9.8 µM (active)
C[C@]12CC[C@@H]3c4ccc(O)cc4CC[C@H]3[C@@H]1CCC2=O	inactive	–
Oc1ccc2ccccc2c1	inactive	–
c1ccc(C[n+]2cccc3ccccc32)cc1	inactive	–
CCCCCCCCCCCO	–	33.1 µM (active)
O=C(Nc1ccc(Cl)cc1)Nc1ccc(Cl)c(Cl)c1	–	2.72 µM (active)
CCCCCCCCOC(=O)c1cc(O)c(O)c(O)c1	–	27.7 µM (active)
CN1C(=O)N(c2ccccc2Br)Cc2cnc(Nc3ccc4c(c3)OCC(CO)O4)nc21 (stereo not given)	–	1.87 µM (active)
Cc1occc1C(=O)Nc1ccc(C(=O)N2CCC(F)(F)/C(=C\C(=O)N3CCC(N4CCCCC4)CC3)c3ccccc32)cc1	inactive	–
Cc1oc2c(NC(=O)c3c(Cl)cccc3Cl)cccc2c1C(C)(C)O	–	14.2 µM (active)
O=C=NCCCCCCN=C=O	inactive	–
c1ccc2ccccc2c1	inactive	–
O=CCCCC=O	–	20.6 µM (active)

Structure (SMILES)	outcome	AC50
COc1cc(C(=O)NC2CCN(C)CC2)ccc1Nc1ncc2c(n1)N(C1CCCC1)CC(F)(F)C(=O)N2C	–	13.8 µM (active)
O=C1c2ccccc2C(=O)N1CCc1noc(-c2ccc(CN3CCCCCC3)s2)n1	inactive	–
CCCC(=O)OCCC(C)C	inactive	–
Clc1cc(Cl)c2c(c1)N=C1CCCCCN1C2	inactive	–
CC(C)(c1cc(Br)c(O)c(Br)c1)c1cc(Br)c(O)c(Br)c1	–	33.3 µM (active)
CCCOC(=O)c1cc(O)c(O)c(O)c1	inactive	–
O=C(OCCCCCCOC(=O)c1ccccc1)c1ccccc1	inactive	–
CC(C)(C)c1cc(/C=C2\SC(N)=NC2=O)cc(C(C)(C)C)c1O	–	11.1 µM (active)
CCO[Si](CCCNC(N)=O)(OCC)OCC	inactive	–
O=C(O)Cn1c(=O)n(Cc2ccc(Br)cc2F)c(=O)c2ccc(Cl)cc21	inactive	–
COc1ccc2cc(S(=O)(=O)N[C@H](CC(=O)N[C@H](Cc3ccc(CN4[C@H](C)CCC[C@@H]4C)cc3)C(=O)N(C)C(C)C)c3ccc4c(c3)OCO4)ccc2c1	–	14.6 µM (active)
CC(C)(C)c1csc(-c2cc3cc(OCc4ccccc4CC(=O)O)ccc3o2)n1	inactive	–
Cc1ccc(C(C)C)cc1	inactive	–
O=C(O)c1ccccc1C(=O)OCc1ccccc1	inactive	–
CCCCCCCC[Si](OCC)(OCC)OCC	–	18.7 µM (active)
CCN(Cc1cccnc1)C(=O)c1cccc(Cl)c1[C@]1(C)C(=O)N(Cc2ccc(OC)cc2OC)c2ccc(Cl)cc21	inactive	–
O=C(O)c1ccccc1-n1cc(C(=O)O)c(=O)c2cc(Nc3c(F)cc(F)cc3Cl)c(Cl)cc21	inactive	–
Cc1cc2c(cc1C(F)(F)F)N(C(=O)Nc1ccc(Oc3cccnc3C)nc1)CC2	inactive	–
CCCCOC(=O)CC(CC(=O)OCCCC)(OC(C)=O)C(=O)OCCCC	inactive	–

Source: PubChem BioAssay (EPA / NIEHS)
